Experimental data: PubChem BioAssay AID2283234 (EPA ToxCast)
Inconclusive results are not listed. Calls of active or inactive are those of the source. The calls were made as follows: active = hit-call score of the fitted dose curve at least 0.9, where 1 is the maximum; inconclusive = response in the unintended direction; inactive = score below 0.9.

The compounds below were run against human Dual Specificity Styrosine-Phosphorylation-Regulated Kinase 1A (DYRK1a), DYRK1A (gene 1859) (UniProt Q13627) (assay: NVS_ENZ_hDYRK1a: NovaScreen (NVS) Enzymatic Assay for human Dual Specificity Styrosine-Phosphorylation-Regulated Kinase 1A (DYRK1a)).
Method: NVS_ENZ_hDYRK1a is a biochemical, single-readout assay that uses extracted gene-proteins in a cell-free assay. Measurements were taken 1 hour after chemical dosing in a 96-well plate.NVS_ENZ_hDYRK1a is one of one assay component(s) measured or calculated from the NVS_ENZ_hDYRK1a assay. It is designed to make measurements of enzyme activity, a form of enzyme reporter, as detected with fluorescence intensity signals by Fluorescence and electrophoretic mobility shift technology.Data from the assay component NVS_ENZ_hDYRK1a was analyzed into 1 assay endpoint. This assay endpoint, NVS_ENZ_hDYRK1a, was analyzed in the positive analysis fitting direction relative to DMSO as the negative control and baseline of activity. Using a type of enzyme reporter, loss-of-signal activity can be used to understand changes in the enzymatic activity as they relate to the gene DYRK1A. Furthermore, this assay endpoint can be referred to as a primary readout, because this assay has produced multiple assay endpoints where this one serves a enzymatic activity function. To generalize the intended target to other relatable targets, this assay endpoint is annotated to the kinase intended target family, where the subfamily is dual-specific kinase.
Binding assays used specific radioligands (tritiated, iodinated) with non-radioactive competitive displacement ligands in agonist or antagonist protocols (as indicated) and various reference compounds and inhibitors to titrate specific binding to receptors and transporters. Most enzyme assays (CYPs, kinases, phosphatases, proteases, HDACs) used recombinant protein and specific substrates (fluorescence mostly, some colorimetric and radioactive) and inhibitors, followed by a biochemical separation of substrate and product. All assays for the biochemical HTS were initially run in duplicate at a single concentration (10 uM for CYP450 assays and 25 uM for all others). […] Each assay was run with positive and negative controls, and concurrent controls on every plate. The follow-up (secondary) screen tested active chemical-pairs in concentration series, as well as a few additional assays not tested in the primary screen, some selected negative inactives, and several cases re-run in the concentration series for confirmatory purposes.
For S=C([S-])NCCNC(=S)[S-].[Mn+2], the AC50 was 6.02 µM (active). In the case of S=C(S)NCCNC(=S)S.[Mn+2].[S-]C([S-])=NCCN=C([S-])[S-].[Zn+2], the AC50 is reported as 1.39 µM (active). In the case of CC(C)(C)[C@@H](O)[C@@H](Cc1ccc(Cl)cc1)n1cncn1, the outcome is reported as “inactive”. With O=C(O)C1(C(=O)Nc2ccc(Cl)cc2Cl)CC1 the AC50 was 5.11 µM (active). N#CSCSc1nc2ccccc2s1 was tested, and the outcome was “inactive”.
